IEC-6 cytotox: counter-screen for KLF5 inhibitors: cytotoxicity in IEC-6 cells; 290,000 tested, 0.78% active; inhibition, % at 5 µM; AID 1825; IEC-6 cytotoxicity, luminescence viability; in the data active = inhibition above about 22%
KLF5 inhibitor: kruppel-like factor 5 inhibition; DLD-1 KLF5 promoter-luciferase reporter, luminescence; inhibition, % at 5 µM; 290,000 tested, 0.23% active;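 active = inhibition above a per-plate limit of that plate's mean compound inhibition plus 3 SD, cut at about 60% in these data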;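 also: higher means less KLF5 promoter-driven luciferase light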
APP transl inh: APP translation inhibition; SH-SY5Y APP 5'UTR-luciferase reporter, luminescence; inhibition, % at 2 µM; 190,000 tested, 0.82% active; AID 1285;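 active = inhibition above a set limit, derived from the sample mean plus 3 SD, cut at about 45% in these data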
BaF3 parental: parental Ba/F3 viability inhibition as JAK2V617F counter-screen; CellTiter-Glo ATP luminescence; inhibition, % at 5.6 µM; 220,000 tested, 1.1% active; AID 1486;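 active = inhibition above a per-campaign cutoff, the mean inhibition of all tested compounds plus 3 SD, cut at about 27% in these data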
Ba/F3 V617F tox: reduce viability of Ba/F3 cells dependent on JAK2V617F; inhibition, % at 5.6 µM; 220,000 tested, 1.1% active; AID 1446; Ba/F3 EpoR-JAK2V617F viability, ATP luminescence;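 active = inhibition above the campaign mean plus 3 SD over all tested compounds, cut at about 24% in these data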;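 also: cytokine-independent growth of Ba/F3 cells driven by EpoR plus mutant JAK2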
Each line names hits and unclear results; the compound was inactive in the other large screens. This is a sample that favours compounds with a hit; in the whole collection about 1.9% have one here.

COc1ccc(NC(=O)c2ccc3c(=O)n(-c4ccc(OC)cc4OC)c(=S)[nH]c3c2)cc1	none
COCCn1c(SCC(=O)Nc2ccccc2OC)nnc1-c1ccco1	none (no result: APP transl inh, BaF3 parental, Ba/F3 V617F tox)
Cc1ccc2nc(SCC(=O)NCc3ccco3)[nH]c2c1	APP transl inh 51
COc1cc(C(=O)Nc2ccc3c(c2)Cc2ccccc2-3)cc(OC)c1OC	none
Cc1cccc(N2C(N)=NC(N)=NC23CCCCC3)c1	BaF3 parental 61, Ba/F3 V617F tox 61
COc1ccc(OC(=O)C(C)N2C(=O)c3ccccc3C2=O)cc1 (centres undefined)	none (no result: APP transl inh, BaF3 parental, Ba/F3 V617F tox)
CN(C)c1ccc(CNc2nc3ccccc3s2)cc1	KLF5 inhibitor 63.5 (no result: APP transl inh, BaF3 parental, Ba/F3 V617F tox)
Cc1ccc(NC(=O)/C=C/c2ccc([N+](=O)[O-])s2)c(C)c1	APP transl inh 93.3
CN1C(=O)[C@H](Cc2ccc([N+](=O)[O-])cc2)NC1=S	none (no result: APP transl inh, BaF3 parental, Ba/F3 V617F tox)
O=C(CSc1nnc(-c2ccco2)c(-c2ccco2)n1)Nc1ccccc1	APP transl inh 50.1
O=C(Cn1ncc2c([nH]c3ccccc32)c1=O)N1CCN(c2ccccc2F)CC1	none (no result: APP transl inh, BaF3 parental, Ba/F3 V617F tox)
Cc1ccc(C(=O)N/N=C/c2ccc([N+](=O)[O-])s2)cc1	APP transl inh 70.3
CN(Cc1ccccc1)S(=O)(=O)c1ccc(OCC(=O)NCc2ccncc2)cc1	none (no result: APP transl inh, BaF3 parental, Ba/F3 V617F tox)
CCOc1ccc(Br)cc1CC(=O)O	none
CCCn1c(-c2ccc(OC)cc2)nc2ccccc21	BaF3 parental 52.1, Ba/F3 V617F tox 40.4
CC(C)Cn1cnc2c(=O)oc3ccccc3c21	none
CCc1ccc(CCC(=O)Nc2ncc(Cc3ccccc3Cl)s2)o1	APP transl inh 71
COC(=O)C1=C(NC(=O)c2ccc(C)cc2)CCS1	none
CCCOc1ccc(Br)cc1CSC(=N)N	BaF3 parental 41.3, Ba/F3 V617F tox 37.8
CCN1C(=O)CS/C1=N\S(=O)(=O)c1ccc(Cl)cc1	none
Cc1ccc(-c2cc[n+](Cc3ccccc3)cc2)cc1	BaF3 parental 73, Ba/F3 V617F tox 85
CSc1ccccc1NC(=O)c1c(Br)cnn1C	APP transl inh 51
COc1cccc(C2c3[nH]c4ccccc4c3CCN2Cc2cccn2-c2ncccn2)c1 (centres undefined)	none
CC(=O)OCc1nc2sc(C)c(C)c2c(=O)[nH]1	APP transl inh 59
CCN(c1ccccc1)S(=O)(=O)c1cc(CN2C(=O)c3cccnc3C2=O)ccc1OC	none (no result: APP transl inh, BaF3 parental, Ba/F3 V617F tox)
COc1cccc(CNC(=O)Cn2ncc3c(=O)oc4ccccc4c32)c1	BaF3 parental 62.2, Ba/F3 V617F tox 61.0 (no result: APP transl inh)
CCC(C)NS(=O)(=O)c1ccc(NC(C)=O)cc1 (centres undefined)	none
CCCCN1C2=NCCCN2c2cc(C)c(C)cc21	BaF3 parental 59, Ba/F3 V617F tox 51
COc1cc(CN(CC2CCCO2)C(=O)c2ccco2)cc(OC)c1OC (centres undefined)	none (no result: APP transl inh, BaF3 parental, Ba/F3 V617F tox)
CC(=O)c1cc2c(cc1NC(=O)c1cc(C)nn1-c1ccccc1)OCO2	APP transl inh 59
O=C(CN1CCOCC1)Nc1ncc(Cc2ccccc2Cl)s1	none
COC1=C(Nc2ccc(O)cc2)C(=O)c2ccccc2C1=O	none
Cc1sc(NC(=O)c2c(F)cccc2F)nc1-c1ccccc1	none (no result: APP transl inh, BaF3 parental, Ba/F3 V617F tox)
Cc1ccccc1/C=C/c1cc[n+](C)cc1	BaF3 parental 58.5, Ba/F3 V617F tox 50.1
CN(C)c1ccc(CNc2ccc3c(c2)ncn3C)cc1	BaF3 parental 33
CCCNc1nc2c(c(=O)n(C)c(=O)n2C)n1Cc1ccc(F)cc1	BaF3 parental 36
Cc1[nH]c2ccccc2c1C1(O)C(=O)N(Cc2ccc3c(c2)OCO3)c2ccccc21 (centres undefined)	BaF3 parental 85, Ba/F3 V617F tox 78
C=CCNC(=S)NNC(=O)CSc1nc2ccccc2s1	none
Cc1cc(C(N)=O)c2cc(Br)ccc2n1	none
CC1C/C(=C\c2cccnc2)C(=O)/C(=C/c2cccnc2)C1 (centres undefined)	APP transl inh 96
O=C1c2cccc3c([N+](=O)[O-])ccc(c23)C(=O)N1Cc1cccnc1	APP transl inh 82, BaF3 parental 37, Ba/F3 V617F tox 42
CC1CCN(CC(=O)c2cccs2)CC1	none
COc1ccc(C(=O)CSc2nnc(-c3ccco3)c(-c3ccco3)n2)cc1	APP transl inh 66.6
CN1/C(=C\P(=O)(N(C)C)N(C)C)C(C)(C)c2ccccc21	BaF3 parental 62, Ba/F3 V617F tox 61
N#Cc1c(NC(=O)CSc2ncn[nH]2)sc2c1CCCCC2	APP transl inh 79
O=C(COc1ccccc1-c1ccccc1)N/N=C/c1ccc2ccccc2c1	APP transl inh 96.3
CCc1nnc(N/N=C/c2cc(Br)c(O)cc2O)n1N	none (no result: APP transl inh, BaF3 parental, Ba/F3 V617F tox)
O=C(Nc1ccccc1F)c1ccc(CNS(=O)(=O)c2cccc(C(F)(F)F)c2)cc1	none
COc1cccc(C(=O)N(C)C(C)c2nc3ccccc3s2)c1 (centres undefined)	none (no result: APP transl inh, BaF3 parental, Ba/F3 V617F tox)
N/C(=N\OC(=O)c1ccccc1Cl)c1ccccn1	none
CN(C)c1cccc(NC2=CC(=[N+]3CCOCC3)CC(C)(C)C2)c1	none
O=C(NCCC(=O)N1CCN(c2ncccn2)CC1)c1ccccc1	none
Cc1ccc(CSc2nc3ccccc3cc2C=O)cc1	APP transl inh 94.2
CS(=O)(=O)c1ccc(-c2nnn(CC(=O)N3CCCCC3)n2)cc1	none (no result: APP transl inh, BaF3 parental, Ba/F3 V617F tox)
CC(NC(=O)CSc1ncccn1)c1ccc(Cl)cc1Cl (centres undefined)	none
Cc1ccc(NC(=O)c2cc(-n3cnnc3)ccc2Cl)cc1	none
Cc1nn(-c2ccccc2)c(Cl)c1C(=O)NCC(C)C	APP transl inh 77
COc1ccc(S(=O)(=O)CC(=O)c2cc3cc(Br)ccc3oc2=O)cc1	none (no result: APP transl inh, BaF3 parental, Ba/F3 V617F tox)
COc1ccc(-c2c[n+]3c(n2-c2ccccc2)SCC3)cc1	BaF3 parental 61.2, Ba/F3 V617F tox 73.1 (no result: APP transl inh)
CCC(C)(C(=O)NC1CCCC1)N(C(=O)Cc1cccs1)c1c(C)n(C)n(-c2ccccc2)c1=O (centres undefined)	none
Cc1ccc2[nH]c3c(c2c1)CN(C(=O)CN1c2ccc(F)cc2CCC1C)CC3 (centres undefined)	BaF3 parental 95
CCCCn1c(=O)n(CC(=O)Nc2ccc(C)c(Cl)c2)c(=O)c2c1ncn2Cc1ccco1	none
COc1ccc(CCNC(=O)CCNC(=O)c2ccco2)cc1	none (no result: APP transl inh, BaF3 parental, Ba/F3 V617F tox)
Cc1ccc(NC(=O)c2cc(N3C(=O)C=CC3=O)ccc2Cl)cc1C	APP transl inh 45
CC(=O)C1=C(O)C(=O)N(Cc2ccccc2)C1c1ccccc1F (centres undefined)	BaF3 parental 37.4
COC(=O)c1ccc2c(c1)C(C)(C)C(/C=C/c1ccc(O)cc1)=[N+]2C	BaF3 parental 29
Cc1ccc(NC(=O)/C=C/c2ccc([N+](=O)[O-])s2)cc1	APP transl inh 84.5
Cc1ccc(NC(=S)N=Nc2c(O)n(C)c3ccc(S(=O)(=O)N4CCOCC4)cc23)cc1	APP transl inh 69
O=C(N1CCOCC1)N1CCN(C(=O)N(c2ccccc2)c2ccccc2)CC1	APP transl inh 57
N#Cc1cc(N)c(Nc2ccccc2)cc1C#N	BaF3 parental 37
CC1CCC/C(=N/Nc2ccc([N+](=O)[O-])cc2[N+](=O)[O-])C1 (centres undefined)	APP transl inh 79.4
